Out of some 360,000 compounds screened, about 1,200 (0.33%) were called active. Cut-off read from the data, not from the text of the source: active = inhibition above about 37%; inactive = the rest. The sample as a whole holds a higher share of actives than the screen did.

This assay deals with Small ubiquitin-related modifier 1 (Homo sapiens) (UniProt P63165). Put plainly: SUMO1 binding to interaction partners, disruption – biochemical, uHTS, primary screen (AID 602429). The conditions noted are these: SUMO1 binding to a labelled peptide, TR-FRET, 1 h; at 20 µM; stronger effect = higher value.
Small ubiquitin-related modifier 1 (Homo sapiens), sequence (P63165 whole entry, looked up): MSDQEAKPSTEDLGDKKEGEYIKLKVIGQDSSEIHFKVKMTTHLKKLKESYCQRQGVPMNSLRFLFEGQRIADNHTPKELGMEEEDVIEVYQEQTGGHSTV
In the case of `CN(C(=O)CC1C(=O)NCCN1Cc1ccc(F)cc1Cl)C1CCCCC1` (configuration not stated), the inhibition was -1.34% (inactive).

Turning to `COc1ccc(CC(=O)Nc2ccc(-c3nnc(-c4ccc(C)cc4)o3)cc2)cc1`, the inhibition is 52% (active).

With `COc1ccccc1NC(=O)c1cc(Cl)nnc1Cl`, the inhibition was -6.09% (inactive).

With `O=C(Nc1ccccc1C(=O)N1CCCCC1)c1ccco1`, the inhibition is -3.94% (inactive).

For `O=C(CSc1nc(C2CC2)nc2ccccc12)Nc1cccc(O)c1`, the inhibition was 45.7% (active).

As to `COc1ccc2[nH]c3c(C)c4cc[n+](C)cc4c(C)c3c2c1`, the inhibition was 61.3% (active).

For `Cn1c2ccccc2c(=O)c2c(=O)n(Cc3ccco3)c(COc3ccccc3)nc21`, the inhibition was 42.3% (active).

`Cc1cc2cc3n(c2nn1)N=C(Cl)CC3`: the inhibition was -9.97% (inactive).

With `COc1ccc(OCCCC(=O)Nc2nnc(C3CCCO3)s2)cc1` (configuration not stated), the inhibition is 0.167% (inactive).

Regarding `C[C@H]([C@@H](O)[C@@H](O)[C@@H](C)C(C)(C)C)[C@H]1CC[C@H]2C3CC[C@H]4C[C@H](OS(=O)(=O)O)[C@@H](OS(=O)(=O)O)C[C@]4(C)[C@H]3CC[C@]12C` (some centres not stated), the inhibition was 57.1% (active).

For the compound `Cc1noc(C)c1-c1nc(CSc2ccc(Cl)cc2)no1`, the inhibition is 1.71% (inactive).

In the case of `CCCNC(=O)C1(C)CCN(C(=O)c2cc(F)ccc2C)C1` (configuration not stated), the inhibition is -2.78% (inactive).

Take `CCN1CCCC1CNC(=O)Cn1cnc2ccc(S(=O)(=O)N3CCC(C)CC3)cc2c1=O` (configuration not stated): the inhibition was -2.59% (inactive).

Take `CC1CCN(C(=O)COC(=O)c2cc(=O)[nH]c3ccccc23)CC1`: the inhibition is -34.7% (inactive).

Consider `COc1cc(C(=O)OCC(=O)NC23CC4CC(CC(C4)C2)C3)cc(OC)c1OC`, for which the inhibition is 5.78% (inactive).

Turning to `O=C(Nc1ccccc1C(=O)NCCCn1ccnc1)c1ccc(Cl)cc1Cl`, the inhibition is -2.3% (inactive).

Take `O=C(CCC1CCCN(C(=O)c2ccc(F)c(F)c2)C1)N1CCN(c2ccccn2)CC1` (configuration not stated): the inhibition is 2.38% (inactive).

For `Cc1nc([N+](=O)[O-])cn1CC(=O)Nc1ccc2c(c1)OCO2`, the inhibition is -6.05% (inactive).

For the compound `COCCNC(=S)Nc1cc(S(=O)(=O)N2CCOCC2)ccc1N1CCCCC1`, the inhibition is 1.91% (inactive).

Take `N#CC1(NC(=O)COC(=O)CSc2ccc(F)cc2)CCCCC1`: the inhibition is 1.24% (inactive).

As for `Nc1ccc2nc3c(=O)[nH]c(=S)[nH]c3nc2c1`, the inhibition is 92.6% (active).

On to `COc1ccc(-c2oc3ncn(Cc4ccco4)c(=N)c3c2-c2ccc(OC)cc2)cc1`, for which the inhibition is -9.5% (inactive).

Turning to `CCOC(=O)Cn1nnnc1C`, the inhibition is 4.96% (inactive).

Take `O=C(Nc1nnc(SCc2c(Cl)cccc2Cl)s1)C1CCCO1` (configuration not stated): the inhibition was 4.7% (inactive).

On to `COc1ccc(C(=O)NC2(C(F)(F)F)NC(=O)N(CCCc3ccccc3)C2=O)c(OC)c1OC` (configuration not stated), for which the inhibition was 7.81% (inactive).

Consider `COc1cccc(NC(=O)COc2cccnc2[N+](=O)[O-])c1`, for which the inhibition was -32.4% (inactive).

For `O=C(Cn1cc2c(n1)CCCCC2)NCCN1CCOCC1`, the inhibition was -0.24% (inactive).

In the case of `O=C1c2ccccc2C(=O)C1C(=O)C1CC1`, the inhibition was -16.1% (inactive).

Turning to `CC(=O)NN=C(C)c1ccc(NC(=O)C2CC2)cc1`, the inhibition is -0.643% (inactive).

For the compound `O=S(=O)(c1ccccc1)N1CN(Cc2ccc(F)cc2)c2nc3ccccc3nc21`, the inhibition was -3.38% (inactive).

On to `CCCC(C(=O)n1nc(C)cc1C)C(NS(=O)(=O)c1ccc(C)cc1)c1ccccc1` (configuration not stated), for which the inhibition is -1.84% (inactive).

Regarding `Cc1nc(-c2ccccc2)sc1-c1nc(-c2ccccc2)ncc1S(=O)(=O)c1ccccc1`, the inhibition was 56.4% (active).

For `CCOc1cccc2c1OC1(CCCCC1)N1N=C(c3cccnc3)CC21` (configuration not stated), the inhibition was -1.86% (inactive).

As to `Cc1nc2ccccc2c(C)c1C(=O)c1ccc(F)cc1`, the inhibition is -0.636% (inactive).

For the compound `O=C(NCC1CCCO1)C1CCN(C2CCN(C(=O)C3CCCCC3)CC2)CC1` (configuration not stated), the inhibition was 2.09% (inactive).

Consider `COc1ccc(C)cc1N(CC(=O)NC(C)c1ccccc1)S(C)(=O)=O` (configuration not stated), for which the inhibition was -0.711% (inactive).

Take `CCN1CCCC1CNC(=O)c1ccc2c(c1)NC(=O)/C(=C\c1ccccc1F)S2` (configuration not stated): the inhibition is -60.4% (inactive).

For the compound `CCOC(=O)C1=C(C)NC(C)=C(C(=O)OCC)C1C1=COCCO1`, the inhibition was -7.71% (inactive).

As for `Cc1ccc(NC(=S)NC(NC(=O)Cc2cccc3ccccc23)C(Cl)(Cl)Cl)cc1` (configuration not stated), the inhibition was 0.772% (inactive).

On to `Cn1ccc(=Nc2ccc(NC(=O)c3ccc(N=c4ccn(C)c5ccc([N+](=O)[O-])cc45)cc3)cc2)cc1`, for which the inhibition is 78.6% (active).

Take `COc1ccccc1CNC(=O)Cn1cc2c(n1)CCCC2`: the inhibition was -1.54% (inactive).

For `O=C(Nc1cccc2c1CCCC2)c1ccc(F)cc1`, the inhibition is -0.657% (inactive).

As to `Clc1ccc(C2=CSC3=Nc4cccc5cccc(c45)N23)cc1`, the inhibition is 55.4% (active).

With `Cc1c(CCC(=O)O)c(=O)oc2c(C)c(OCc3ccccc3Cl)ccc12`, the inhibition was 56.6% (active).

With `COCCNC(=O)Nc1ccc2nc(-c3ccco3)c(-c3ccco3)nc2c1`, the inhibition is 64.2% (active).

Regarding `CC(=O)Nc1cc(-c2ccc(N3CCN(C)CC3)cc2)cn2c(-c3ccc(F)cc3)cnc12`, the inhibition was -43.3% (inactive).

On to `O=C(O)c1ccccc1OCc1ccccc1Cl`, for which the inhibition is 1.06% (inactive).

For the compound `C=CCCC(=O)Nc1nc(C)c(-c2csc(Nc3ccc(Cl)cc3)n2)s1`, the inhibition was 1.48% (inactive).

For the compound `CN(CC(=O)NC1CCN(Cc2ccccc2)CC1)S(=O)(=O)c1ccc(Cl)s1`, the inhibition was 0.847% (inactive).

As to `Cn1c(=O)c2cc(S(=O)(=O)NCCC(=O)Nc3ccc(F)cc3F)ccc2n(C)c1=O`, the inhibition was -1.62% (inactive).

With `Cc1ccc(NC(=O)c2oc(=O)c3ccccc3c2-c2ccccc2)c(C)c1`, the inhibition was 3.85% (inactive).

For the compound `COC(=O)c1cc2occc2n1Cc1nc(-c2ccccc2C)oc1C`, the inhibition is 0.0493% (inactive).

As for `O=C(NCCCN1CCOCC1)c1ccccc1NS(=O)(=O)c1ccc(F)cc1`, the inhibition is 2.97% (inactive).

In the case of `CCOc1ccc(N(CC(=O)NCC2CCCO2)S(=O)(=O)c2ccc(C)cc2)cc1` (configuration not stated), the inhibition is 6.75% (inactive).

For the compound `O=C(COc1coc(CN2CCN(c3ccccc3)CC2)cc1=O)N1CCc2ccccc21`, the inhibition is -4.23% (inactive).

With `CCCCN(C)CCNC(=O)C1CCCN(S(=O)(=O)c2cccc3nsnc23)C1` (configuration not stated), the inhibition is -32.8% (inactive).

For the compound `O=C(CCN1C(=O)c2ccncc2C1=O)Nc1ccc2c(c1)OCCO2`, the inhibition is -14.5% (inactive).

As for `Cc1ccccc1S(=O)(=O)Cc1ccc(C(=O)NCCN2CCCCC2C)o1` (configuration not stated), the inhibition was -2.78% (inactive).

For `Cc1cc(OCCCC(=O)Nc2cc(S(=O)(=O)N3CCOCC3)ccc2N2CCOCC2)ccc1Cl`, the inhibition was -3.23% (inactive).

Take `O=C(Nc1ccc(N2CCN(C(=O)c3cccs3)CC2)cc1)c1cccnc1Cl`: the inhibition was -1.91% (inactive).

For the compound `CCCCCc1nnc(NC(=O)c2ccc(=O)n(C)n2)s1`, the inhibition is -5.45% (inactive).

For `COc1ccc(Cl)cc1NC(=O)COC(=O)c1ccc(Br)o1`, the inhibition is 3.41% (inactive).

As for `CCCOC1CCCN(Cc2cn(C)nc2-c2ccccc2F)C1` (configuration not stated), the inhibition was 5.15% (inactive).

Turning to `COc1cc(Nc2nc3ccc(Cl)cc3n3cnnc23)cc(OC)c1OC`, the inhibition is -1.84% (inactive).

For the compound `O=c1ccc2c(-c3ccccc3S(=O)(=O)O)c3ccc(O)c(O)c3oc-2c1O`, the inhibition was 48.2% (active).

Turning to `O=C(Cn1nnc(-c2ccccc2)n1)N/N=C/c1ccc(-c2ccc(Cl)cc2)o1`, the inhibition is 7.31% (inactive).

`COc1ccc2c(CC(=O)Nc3nnc(C4CC4)s3)coc2c1`: the inhibition was -1.1% (inactive).

For `NC(=S)NN=C1CCCC(C(F)(F)F)C1` (configuration not stated), the inhibition is -4.43% (inactive).

In the case of `CCCCCCCCn1c2c(c(=N)c3c1CCC3)CCCC2`, the inhibition was -1.62% (inactive).

For the compound `CCCS(=O)(=O)N1CCC(C(=O)NCCCN(C)Cc2ccccc2)CC1`, the inhibition was 3.93% (inactive).

Take `Cc1ccc(S(=O)(=O)NCCSC(C)(C)C)cc1`: the inhibition was 2.52% (inactive).

As to `COc1ccc(CCNc2nc3ccc(C)cc3n3cnnc23)cc1OC`, the inhibition was 2.61% (inactive).

As to `CCc1nn(CC(=O)N2CCN(c3cc(C)ccc3C)CC2)c(=O)c2cc3occc3n12`, the inhibition was 2.09% (inactive).

As for `COc1ccc(-c2nnc(-c3ccc4ccccc4c3)o2)cc1`, the inhibition was 51.9% (active).

On to `Oc1ccc(N=Cc2sc3ccccc3c2Cl)cc1`, for which the inhibition was 43.8% (active).

For the compound `O=C1NC[C@H](CCCCN2CCN(CCc3ccccc3)C(=O)C2=O)N(CC2CCCCC2)C1=O`, the inhibition was 0.562% (inactive).

For `C=C(C)C(=O)Nc1cccc(C2=NOC3(C2)C[C@H](C(N)=O)N(C(=O)C(c2ccccc2)c2ccccc2)C3)c1` (some centres not stated), the inhibition is 61.6% (active).

`Nc1ccc2[nH]c(=S)sc2c1`: the inhibition is 65% (active).

With `O=C(Nc1ccccc1)c1ccccc1NC(=O)C(F)(F)F`, the inhibition was -1.22% (inactive).

Consider `COc1ccc(-n2nnnc2SCC(=O)NCc2cccs2)cc1`, for which the inhibition is 43.1% (active).

Turning to `Cc1nc(-c2ccccc2)sc1-c1nnc(C2CC2)o1`, the inhibition is -25.8% (inactive).

Take `CCCn1c(N)c(C(=O)CSc2nc3ccccc3c(=O)n2-c2ccc(OC)cc2)c(=O)[nH]c1=O`: the inhibition is 46.9% (active).

Take `OC(COc1ccc2c(c1)CCC2)CN1CCN(c2cccc(Cl)c2)CC1` (configuration not stated): the inhibition is 0.823% (inactive).

`O=C(O)c1ccccc1-c1ccccc1C(=O)Nc1ccccc1Br`: the inhibition is -0.773% (inactive).

For the compound `COc1ccc(C)cc1NC(=O)NCCCCc1ccccc1`, the inhibition is 3.9% (inactive).

As for `O=S1(=O)CCO[C@H]2Cc3ccccc3[C@H]2N1Cc1ccccc1`, the inhibition was -0.696% (inactive).

In the case of `CC(=O)Nc1ccc(S(=O)(=O)N2CCC(C(=O)N[C@@H](Cc3ccccc3)C(=O)O)CC2)cc1`, the inhibition was 0.0701% (inactive).

The inhibition is the change of the read-out against control, counted positive when it falls.

Source of the values: PubChem BioAssay AID602429 (Sanford-Burnham Center for Chemical Genomics, 2012).
